Source: PubChem BioAssay
GASC-1 inh = blocks human GASC-1 demethylase activity; GST-JMJD2C(1-420) H3K9me3 demethylation, DELFIA europium; inhibition, % at 2.35 µM; hit rate 0.069% among 330,000;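 active means more than half of a compound's replicate wells show inhibition beyond 50%, single wells judged on their own value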;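 further: signal counts dimethyl H3K9 product captured on neutravidin plate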
PP5 primary = PP5 (human) phosphatase inhibition; P53041; hit rate 0.18% among 320,000; purified PP5c, OMFP substrate fluorescence; inhibition, % at 6.7 µM;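 active means inhibition above the campaign's mean inhibition across all tested compounds plus 3 SD, cut at about 9.5% in these data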
PG9 Ab binder = binds the HIV-1 gp120 antibody PG9. TR-FRET gp120-PG9 antibody binding. inhibition, % at 6.7 µM. hit rate 0.43% among 360,000; in the data active means inhibition above about 8.5%
proKLK7 act = activators of human kallikrein-7 zymogen; P49862; purified proKLK7, EDANS-DABCYL substrate fluorescence; 100% is mature enzyme control, 0% vehicle; activation, % at 7 µM; hit rate 0.9% among 370,000; AID 652039;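 active means activation above the mean of all tested compounds plus 3 SD, computed per campaign excluding outliers beyond control limits, cut at about 13% in these data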
NR1D1 modulator = Rev-erb alpha (human) modulation | P20393 | Rev-erbα–FITC-DNA binding, fluorescence polarization, 90 min | activity, % at 10 µM | hit rate 0.79% among 370,000 | AID 1259318;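 active means activity above about 14%, limit read from the data; passing the limit was not always enough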
PP1 counter = PP1-alpha (human) inhibition in PP5 counter-screen. P62136. purified PP1alpha, OMFP fluorescence. inhibition, % at 6.7 µM. hit rate 0.9% among 320,000;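 active means inhibition above the mean inhibition of all tested compounds plus 3 SD, computed separately for each screening campaign, cut at about 15% in these data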
Target sequence (P62136 whole entry, looked up): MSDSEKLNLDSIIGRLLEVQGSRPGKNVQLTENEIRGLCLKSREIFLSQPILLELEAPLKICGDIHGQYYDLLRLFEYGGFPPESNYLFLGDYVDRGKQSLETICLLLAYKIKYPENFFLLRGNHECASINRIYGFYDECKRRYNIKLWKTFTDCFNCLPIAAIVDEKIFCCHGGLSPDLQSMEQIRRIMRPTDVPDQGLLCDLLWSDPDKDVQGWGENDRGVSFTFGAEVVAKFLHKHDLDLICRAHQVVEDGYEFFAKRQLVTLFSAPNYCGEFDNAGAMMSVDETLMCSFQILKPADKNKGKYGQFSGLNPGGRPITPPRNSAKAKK
PG9 binder conf = confirmation of small molecules binding HIV-1 gp120 antibody PG9; shares compounds with PG9 Ab binder; TR-FRET PG9 antibody binding, biochemical; inhibition, % at 6.7 µM; hit rate 90% among 1,500; in the data active means inhibition above about 9%
PGV04 counter = counter-screen for PG9 binders: binding control antibody PGV04; hit rate 95% among 1,500; TR-FRET PGV04 antibody-gp120 binding, biochemical; inhibition, % at 6.7 µM; shares compounds with PG9 Ab binder; in the data active means inhibition above about 9.5%
Rev-erbA confirm = Rev-erb alpha (human) modulation, hit confirmation | shares compounds with NR1D1 modulator | Rev-erb alpha FITC-DNA binding, fluorescence polarization, 90 min | activation, % at 25 µM | hit rate 61% among 3,000 | AID 1259319;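 active means activation at or above a set limit, or at least 3 SD above the negative control mean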
RORg counter = RORgamma DNA-binding activity, dose-response counter-screen; shares compounds with NR1D1 modulator; purified RORgamma protein-FITC-DNA binding, fluorescence polarization; IC50, µM; hit rate 8% among 910;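 active means Compounds whose fitted half-maximal concentration for disrupting protein-DNA binding is below 10 micromolar; the record names Rev-erb in its text, so the target is in doubt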
Numbers stand for hits. The list is not random: actives were taken first. Their share in the collection is about 2.8%.

For CC(C)C[C@H]1COc2cc(N3CCSCC3)ccc2S(=O)(=O)N1C the results were proKLK7 act inactive and NR1D1 modulator inactive.
For COc1ccc2c(C)cc(SCC(=O)Nc3ncc(Cl)cc3Cl)nc2c1 the results were GASC-1 inh inactive, PP5 primary inactive, PG9 Ab binder 14, proKLK7 act inactive, NR1D1 modulator 119, PP1 counter inactive, PG9 binder conf 37, PGV04 counter 53, Rev-erbA confirm 56 and RORg counter inactive.
`Cc1ccccc1CNC1CCC12CCC(c1ccccc1)CC2` (stereo not drawn) gave NR1D1 modulator inactive.
`Cc1cc(Nc2ccccc2)nc(-c2ccccc2O)n1` gave GASC-1 inh inactive, PP5 primary inactive, PG9 Ab binder inactive, proKLK7 act inactive, NR1D1 modulator inactive and PP1 counter inactive.
Screening CC(=O)c1sc2nc(SCC(=O)NCCc3ccccc3)[nH]c(=O)c2c1C returned GASC-1 inh inactive, PP5 primary inactive, PG9 Ab binder 36, proKLK7 act inactive, NR1D1 modulator inactive, PP1 counter inactive, PG9 binder conf 37 and PGV04 counter 42.
`CCC(=O)c1cn(CC(=O)Nc2cccc(C)c2)c2ccccc12` gave GASC-1 inh inactive, PP5 primary inactive, PG9 Ab binder 25, proKLK7 act inactive, NR1D1 modulator 52, PP1 counter inactive, PG9 binder conf 16, PGV04 counter 23, Rev-erbA confirm 45 and RORg counter inactive.
Screening COc1ccc(NS(=O)(=O)c2cn(C)cn2)cc1Cl returned GASC-1 inh inactive, PP5 primary inactive, PG9 Ab binder inactive, proKLK7 act inactive, NR1D1 modulator inactive and PP1 counter inactive.
Screening COC(=O)[C@]12C[C@H](CC(=O)NCc3cccs3)C(=O)N(Cc3cccc4ccccc34)C1=C[C@H](C(C)C)O[C@@H]2C1CC1 returned proKLK7 act inactive and NR1D1 modulator inactive.
CSc1cccc(NC(=S)NN/C(=N/S(=O)(=O)c2ccccc2)N2CCCC2)c1 was read as PG9 Ab binder inactive, proKLK7 act inactive and NR1D1 modulator inactive.
For C#CCn1c(=NC(=O)c2ccc(Br)s2)sc2cccc(OC)c21 the results were GASC-1 inh inactive, PP5 primary inactive, PG9 Ab binder 10.8, proKLK7 act inactive, NR1D1 modulator 27.0, PP1 counter 15.6, PG9 binder conf 15.1, PGV04 counter 25.9, Rev-erbA confirm 42.6 and RORg counter inactive.
O=C(COC(=O)c1ccccc1C(=O)c1ccc(Cl)cc1)NC(c1ccccc1)c1ccccc1 was read as GASC-1 inh inactive, PP5 primary inactive, PG9 Ab binder 17, proKLK7 act inactive, NR1D1 modulator 35, PP1 counter inactive, PG9 binder conf 25, PGV04 counter 47 and Rev-erbA confirm inactive.
Screening CCCN1C(=O)c2n[nH]c(C(C)C)c2C1c1cccc(C(F)(F)F)c1 (stereo not drawn) returned PG9 Ab binder inactive, proKLK7 act inactive and NR1D1 modulator inactive.
`Cc1cc(C)c2nc(-c3ccccn3)cc(C(=O)Nn3cnnc3)c2c1` gave GASC-1 inh inactive, PP5 primary inactive, PG9 Ab binder inactive, proKLK7 act inactive, NR1D1 modulator inactive and PP1 counter inactive.
COC(=O)N1Cc2ccnnc2CC1c1ccccc1-c1ccc(OC)cc1 (stereo not drawn) was read as PG9 Ab binder inactive, proKLK7 act inactive and NR1D1 modulator inactive.
